Tests used:
Assay in all cases: log2 ratio of Biotin-Ahx-Ub-VS probe labelling (fragment/DMSO); higher = less target engagement (more negative = stronger competition), active = hit call of the paper (q ≤ 0.05, log2 ratio ≤ -1)
Conditions in all cases: compound concentration: 200 uM; treatment time: 3 h
ALG13 = molecular target: T1, ALG13 (UniProt Q9NP73)
T1 sequence (whole entry): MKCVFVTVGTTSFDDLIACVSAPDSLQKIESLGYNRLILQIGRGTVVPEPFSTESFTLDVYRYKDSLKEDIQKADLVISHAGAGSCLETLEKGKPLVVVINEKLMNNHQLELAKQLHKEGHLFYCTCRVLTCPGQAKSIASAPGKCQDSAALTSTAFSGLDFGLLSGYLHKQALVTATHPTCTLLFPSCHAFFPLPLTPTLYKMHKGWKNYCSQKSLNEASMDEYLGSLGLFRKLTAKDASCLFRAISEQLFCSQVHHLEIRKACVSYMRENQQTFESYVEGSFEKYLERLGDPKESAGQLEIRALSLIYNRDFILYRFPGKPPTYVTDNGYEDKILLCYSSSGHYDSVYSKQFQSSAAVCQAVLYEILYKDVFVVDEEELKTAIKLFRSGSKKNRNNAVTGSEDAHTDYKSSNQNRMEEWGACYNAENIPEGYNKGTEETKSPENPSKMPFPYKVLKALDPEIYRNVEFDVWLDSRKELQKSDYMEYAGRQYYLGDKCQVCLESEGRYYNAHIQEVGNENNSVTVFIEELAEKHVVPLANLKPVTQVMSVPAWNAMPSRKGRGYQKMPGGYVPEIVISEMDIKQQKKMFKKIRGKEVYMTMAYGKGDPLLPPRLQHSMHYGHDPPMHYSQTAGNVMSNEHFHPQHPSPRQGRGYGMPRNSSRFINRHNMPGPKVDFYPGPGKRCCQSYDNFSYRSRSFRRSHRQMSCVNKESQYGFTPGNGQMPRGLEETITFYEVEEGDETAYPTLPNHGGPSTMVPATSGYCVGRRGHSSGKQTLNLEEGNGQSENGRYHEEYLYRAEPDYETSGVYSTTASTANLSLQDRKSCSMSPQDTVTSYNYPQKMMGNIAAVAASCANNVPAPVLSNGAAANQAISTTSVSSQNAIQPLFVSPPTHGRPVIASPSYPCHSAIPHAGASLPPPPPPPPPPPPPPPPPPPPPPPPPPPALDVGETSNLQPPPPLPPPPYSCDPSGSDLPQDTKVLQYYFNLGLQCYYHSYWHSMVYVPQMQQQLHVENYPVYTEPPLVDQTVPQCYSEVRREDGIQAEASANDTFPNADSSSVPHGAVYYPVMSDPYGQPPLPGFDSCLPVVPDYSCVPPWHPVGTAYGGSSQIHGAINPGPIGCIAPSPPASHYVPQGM
Procedure, shortened: (§1)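 Fragment (200 µM) or vehicle was incubated for 3 h with triplicate HEK293T lysate samples of 495 µg, which were then treated with Biotin-Ahx-Ub-VS at 0.5 µM final for 1 h. Labelled DUBs were enriched on NeutrAvidin, digested with LysC and trypsin, and analysed by diaPASEF LC-MS/MS. Values are average log2 fragment/vehicle ratios from an unpaired t-test on global-median-normalised Spectronaut label-free quantities, using proteins with ≥2 unique peptides.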

ATXN3 = ATXN3 (UniProt P54252)
Procedure, shortened: as §1

BAP1 = molecular target: T2, BAP1 (UniProt Q92560)
T2 sequence (whole entry): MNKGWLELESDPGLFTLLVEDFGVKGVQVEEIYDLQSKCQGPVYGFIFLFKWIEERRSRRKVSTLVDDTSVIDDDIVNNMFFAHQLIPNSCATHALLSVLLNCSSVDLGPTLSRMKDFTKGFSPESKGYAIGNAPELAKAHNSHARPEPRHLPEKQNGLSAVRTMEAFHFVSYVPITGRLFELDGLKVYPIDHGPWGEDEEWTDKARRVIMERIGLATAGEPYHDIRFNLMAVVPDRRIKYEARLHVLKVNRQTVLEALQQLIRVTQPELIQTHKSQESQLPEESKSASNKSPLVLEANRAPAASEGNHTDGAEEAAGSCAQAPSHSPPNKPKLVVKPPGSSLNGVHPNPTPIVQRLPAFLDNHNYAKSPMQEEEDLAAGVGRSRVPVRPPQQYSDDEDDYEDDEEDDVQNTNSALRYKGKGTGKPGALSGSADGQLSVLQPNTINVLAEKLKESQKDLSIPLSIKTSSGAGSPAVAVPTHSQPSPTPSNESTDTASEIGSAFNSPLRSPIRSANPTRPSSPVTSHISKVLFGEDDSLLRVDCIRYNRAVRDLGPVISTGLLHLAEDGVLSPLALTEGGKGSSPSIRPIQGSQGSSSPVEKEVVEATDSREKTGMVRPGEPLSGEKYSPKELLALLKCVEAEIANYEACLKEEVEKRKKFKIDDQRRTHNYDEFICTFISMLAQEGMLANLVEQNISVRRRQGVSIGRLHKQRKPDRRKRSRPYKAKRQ
Procedure, shortened: as §1

EIF3F = EIF3F (UniProt O00303)
Procedure, shortened: as §1

EIF3H = EIF3H (UniProt O15372)
Procedure, shortened: as §1

FAM105A = molecular target: T3, FAM105A (UniProt Q9NUU6)
T3 sequence (whole entry): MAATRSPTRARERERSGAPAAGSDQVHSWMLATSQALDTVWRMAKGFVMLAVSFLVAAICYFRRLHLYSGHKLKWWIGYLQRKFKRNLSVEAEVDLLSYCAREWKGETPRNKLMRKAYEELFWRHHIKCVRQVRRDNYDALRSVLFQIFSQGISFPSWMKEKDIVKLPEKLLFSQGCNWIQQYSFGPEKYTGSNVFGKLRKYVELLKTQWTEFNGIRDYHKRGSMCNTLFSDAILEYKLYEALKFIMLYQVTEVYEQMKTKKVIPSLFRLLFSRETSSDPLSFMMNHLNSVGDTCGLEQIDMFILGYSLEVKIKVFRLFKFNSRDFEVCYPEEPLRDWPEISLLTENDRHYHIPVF
Procedure, shortened: as §1

OTUB1 = OTUB1 (UniProt Q96FW1)
Procedure, shortened: as §1

OTUD4 = molecular target: T4, OTUD4 (UniProt Q01804)
T4 sequence (whole entry): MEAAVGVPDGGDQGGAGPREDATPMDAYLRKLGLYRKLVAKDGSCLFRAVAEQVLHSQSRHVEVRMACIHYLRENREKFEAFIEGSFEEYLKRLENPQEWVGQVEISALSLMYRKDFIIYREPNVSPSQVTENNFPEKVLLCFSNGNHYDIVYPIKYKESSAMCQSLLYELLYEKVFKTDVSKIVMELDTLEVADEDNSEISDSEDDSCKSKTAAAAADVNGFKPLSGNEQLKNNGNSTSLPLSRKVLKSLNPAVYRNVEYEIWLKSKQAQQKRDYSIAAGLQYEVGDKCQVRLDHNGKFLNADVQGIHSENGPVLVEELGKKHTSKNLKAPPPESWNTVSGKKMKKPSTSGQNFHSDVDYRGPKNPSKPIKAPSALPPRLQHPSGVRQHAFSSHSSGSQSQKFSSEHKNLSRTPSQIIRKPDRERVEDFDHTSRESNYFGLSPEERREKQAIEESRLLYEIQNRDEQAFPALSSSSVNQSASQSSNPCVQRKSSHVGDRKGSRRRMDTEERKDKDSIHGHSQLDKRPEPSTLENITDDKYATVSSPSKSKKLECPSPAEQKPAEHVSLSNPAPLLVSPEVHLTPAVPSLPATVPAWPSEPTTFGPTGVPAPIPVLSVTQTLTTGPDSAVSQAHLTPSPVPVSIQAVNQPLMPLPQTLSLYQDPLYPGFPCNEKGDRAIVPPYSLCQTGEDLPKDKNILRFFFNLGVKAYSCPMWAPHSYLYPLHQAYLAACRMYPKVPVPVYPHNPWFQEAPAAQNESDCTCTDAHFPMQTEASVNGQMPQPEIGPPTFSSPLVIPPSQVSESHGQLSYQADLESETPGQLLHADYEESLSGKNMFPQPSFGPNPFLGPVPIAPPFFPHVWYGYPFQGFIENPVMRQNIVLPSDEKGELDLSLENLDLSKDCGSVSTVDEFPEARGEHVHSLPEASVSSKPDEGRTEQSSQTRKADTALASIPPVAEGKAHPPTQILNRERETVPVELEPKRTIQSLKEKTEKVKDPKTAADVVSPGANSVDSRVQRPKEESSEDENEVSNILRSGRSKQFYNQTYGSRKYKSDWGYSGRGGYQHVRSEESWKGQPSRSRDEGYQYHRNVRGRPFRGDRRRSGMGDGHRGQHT
Procedure, shortened: as §1

OTUD5 = molecular target: T5, OTUD5 (UniProt Q96G74)
T5 sequence (whole entry): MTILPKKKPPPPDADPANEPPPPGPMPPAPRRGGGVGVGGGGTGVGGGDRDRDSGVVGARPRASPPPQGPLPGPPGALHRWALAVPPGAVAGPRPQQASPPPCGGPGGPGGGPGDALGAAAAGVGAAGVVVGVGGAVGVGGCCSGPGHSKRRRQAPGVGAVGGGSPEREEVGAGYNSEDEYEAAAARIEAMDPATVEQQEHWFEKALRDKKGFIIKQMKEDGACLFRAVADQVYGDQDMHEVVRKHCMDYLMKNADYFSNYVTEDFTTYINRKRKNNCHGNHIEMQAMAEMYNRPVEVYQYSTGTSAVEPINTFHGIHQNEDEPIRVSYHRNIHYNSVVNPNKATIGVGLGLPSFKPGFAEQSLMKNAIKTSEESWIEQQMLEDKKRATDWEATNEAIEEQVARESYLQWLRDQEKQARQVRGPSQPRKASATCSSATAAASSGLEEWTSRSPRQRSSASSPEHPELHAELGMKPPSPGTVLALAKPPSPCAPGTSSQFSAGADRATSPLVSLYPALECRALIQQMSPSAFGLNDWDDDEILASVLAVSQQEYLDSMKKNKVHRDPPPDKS
Procedure, shortened: as §1

Measured: log2 ratio of Biotin-Ahx-Ub-VS probe labelling

EIF3H, sequence (O15372 whole entry): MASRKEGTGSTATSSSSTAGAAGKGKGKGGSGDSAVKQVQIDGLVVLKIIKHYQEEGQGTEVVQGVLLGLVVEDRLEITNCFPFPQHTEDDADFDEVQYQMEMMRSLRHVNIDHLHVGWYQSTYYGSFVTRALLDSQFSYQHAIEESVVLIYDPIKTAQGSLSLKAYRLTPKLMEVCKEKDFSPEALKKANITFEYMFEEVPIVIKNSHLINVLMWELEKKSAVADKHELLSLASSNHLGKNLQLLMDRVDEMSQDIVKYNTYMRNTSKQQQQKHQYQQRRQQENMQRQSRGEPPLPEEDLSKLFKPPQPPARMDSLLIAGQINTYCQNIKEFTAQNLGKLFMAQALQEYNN
ATXN3, sequence (P54252 whole entry): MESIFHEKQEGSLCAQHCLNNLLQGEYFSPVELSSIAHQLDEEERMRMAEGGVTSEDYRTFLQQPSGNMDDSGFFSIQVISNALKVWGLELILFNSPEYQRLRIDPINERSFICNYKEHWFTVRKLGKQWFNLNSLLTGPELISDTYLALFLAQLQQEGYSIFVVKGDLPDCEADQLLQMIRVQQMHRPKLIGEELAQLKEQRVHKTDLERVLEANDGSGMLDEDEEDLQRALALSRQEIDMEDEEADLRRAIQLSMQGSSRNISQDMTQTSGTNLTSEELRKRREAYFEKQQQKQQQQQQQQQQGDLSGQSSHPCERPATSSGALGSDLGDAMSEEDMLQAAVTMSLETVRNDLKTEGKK
OTUB1, sequence (Q96FW1 whole entry): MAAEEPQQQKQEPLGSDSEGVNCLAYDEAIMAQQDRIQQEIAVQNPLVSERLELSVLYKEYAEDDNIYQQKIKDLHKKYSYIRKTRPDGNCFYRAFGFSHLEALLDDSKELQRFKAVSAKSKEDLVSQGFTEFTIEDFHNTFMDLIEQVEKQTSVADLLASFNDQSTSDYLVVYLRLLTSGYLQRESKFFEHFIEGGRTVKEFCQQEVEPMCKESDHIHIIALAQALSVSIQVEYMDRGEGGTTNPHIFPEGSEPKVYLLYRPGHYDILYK
EIF3F, sequence (O00303 whole entry): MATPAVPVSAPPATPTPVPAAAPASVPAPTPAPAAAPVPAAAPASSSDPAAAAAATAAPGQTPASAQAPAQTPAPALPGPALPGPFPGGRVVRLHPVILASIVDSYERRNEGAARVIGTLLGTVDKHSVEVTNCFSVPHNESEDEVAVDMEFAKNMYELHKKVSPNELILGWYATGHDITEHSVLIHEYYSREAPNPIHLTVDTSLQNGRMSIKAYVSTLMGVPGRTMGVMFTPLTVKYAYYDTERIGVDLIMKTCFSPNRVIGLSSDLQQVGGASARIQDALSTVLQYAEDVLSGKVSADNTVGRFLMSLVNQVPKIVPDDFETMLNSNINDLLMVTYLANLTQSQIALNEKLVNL

O=C(CCl)N1CCC(C(=O)N2CCCCCC2)CC1
inactive: ALG13 0.205 | ATXN3 -0.407 | BAP1 -0.398 | EIF3F -0.0762 | EIF3H 0.0816 | FAM105A -0.0217 | OTUB1 0.0563 | OTUD4 -0.035 | OTUD5 -0.328

Reference: the supplement of paper PMC11732987, “Enantioselective OTUD7B fragment discovery through chemoproteomics screening and high-throughput optimisation” (Communications Chemistry, 2025)
